Rows were chosen to be rich in hits. Some 3.2% of all compounds tested hit in one or more screens of this group.
esBAF inh: blocks esBAF chromatin remodeling in mouse ES cells; Bmi1-luciferase knock-in reporter, 24 h; 100% = twice the neutral-well signal; reporter increase, % at 12.5 µM; actives 2% (n = 350,000); in the data active means activation above about 40%; inconclusive means no clear call, values can overlap the other calls;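 further: 0% = median of the plate's neutral control wells and 100% = double that signal; a rise in the Bmi1 reporter signal indicates esBAF inhibition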
dFosB activator: enhances mouse delta FosB homodimer DNA binding | P13346 | purified delta FosB, TAMRA-CDK5 oligo fluorescence polarization; percent of positive-control signal above neutral wells | actives 0.99% (n = 340,000) | activation, % at 25 µM;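 active means mean activation above about 17%, with every replicate also reaching it, limit read from the data, passing the limit was not always enough; inconclusive means only one of the two conditions met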
SMARCA2 act: increases SMARCA2 function in MMTV reporter cells; activation, % at 9.1 µM; AID 652017; actives 1% (n = 370,000); MG213 cells, MMTV-luciferase reporter, dexamethasone, overnight; in the data active means activation above about 7.8%;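 further: 0% = vehicle wells and 100% = reference activator wells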
Dyrk1A ADPGlo: blocks rat Dyrk1A kinase activity; ADP-Glo luminescence, NFATc1 peptide; actives 0.43% (n = 310,000); inhibition, % at 12.5 µM; AID 504441; Q63470; in the data active means inhibition above about 50%;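 further: plate controls were vehicle with enzyme for no effect and no enzyme for full effect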
CDK5 p35 inh: CDK5/p35 (human) kinase inhibition. actives 0.01% (n = 330,000). Recombinant CDK5/p35, ADP-Glo luminescence, 60 min. inhibition, % at 10 µM. AID 488839. Q00535+Q15078;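 active means highest replicate inhibition of at least 50% and at least 75% of replicates reaching 50%; inconclusive means only one of the two criteria met; inactive means both criteria failed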;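 further: plate controls were DMSO neutral control for no effect and GW8510 at 10 µM for full effect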
Target sequence (Q00535 whole entry, looked up): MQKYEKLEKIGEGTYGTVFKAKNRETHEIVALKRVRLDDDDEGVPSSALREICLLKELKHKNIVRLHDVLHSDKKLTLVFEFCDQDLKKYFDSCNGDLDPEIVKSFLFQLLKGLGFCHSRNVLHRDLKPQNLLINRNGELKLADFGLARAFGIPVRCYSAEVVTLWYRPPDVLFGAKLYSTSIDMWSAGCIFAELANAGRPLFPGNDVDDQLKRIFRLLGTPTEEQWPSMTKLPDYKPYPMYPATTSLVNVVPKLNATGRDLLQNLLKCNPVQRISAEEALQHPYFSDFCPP
Target sequence (Q15078 whole entry, looked up): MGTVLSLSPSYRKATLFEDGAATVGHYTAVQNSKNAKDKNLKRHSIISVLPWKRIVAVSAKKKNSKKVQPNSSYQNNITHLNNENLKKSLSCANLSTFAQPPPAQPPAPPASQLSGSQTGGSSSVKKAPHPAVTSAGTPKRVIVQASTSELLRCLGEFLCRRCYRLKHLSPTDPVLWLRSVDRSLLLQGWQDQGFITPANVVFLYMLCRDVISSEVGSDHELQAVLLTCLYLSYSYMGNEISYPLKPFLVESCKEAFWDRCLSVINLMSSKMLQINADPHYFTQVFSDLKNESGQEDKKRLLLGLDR
Rtt109 Vps75: blocks Candida albicans Rtt109/Vps75 acetyltransferase activity. Q5AAJ8. purified Rtt109/Vps75, ThioGlo CoA-SH fluorescence, 4 h. inhibition, % at 34.9 µM. actives 0.16% (n = 330,000). AID 540336;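 active means inhibition of at least 50% in every replicate; inconclusive means best replicate reaches 50% inhibition but some replicates fall short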
SMARCA2 act conf: confirmation of SMARCA2 (BRM) function activators; shares compounds with SMARCA2 act; MG213 cells, MMTV-luciferase with dexamethasone, luminescence, overnight; MG213 cells expressing E1A, Rb sequestered; DMSO wells 0%, reference activator 100%; activation, % at 9.1 µM; actives 30% (n = 3,500);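 active means activation above its plate's cutoff, the mean activation of tested wells plus 3 SD, cut at about 7.9% in these data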
GAL4-VP16 Luc: GAL4-VP16 reporter activation counter-screen. HEK293 GAL4-VP16 pG5luc reporter, luciferase luminescence; scaled: DMSO wells 0%, SAHA wells 100%. shares compounds with SMARCA2 act. activation, % at 9.1 µM. actives 41% (n = 3,500);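 active means activation above the solvent-only control well mean plus 3 SD, averaged across control plates, cut at about 5.2% in these data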
* hit, by the source's call; ? = inconclusive; · = not tested or not shown.

SMILES	esBAF inh	dFosB activator	SMARCA2 act	Dyrk1A ADPGlo	CDK5 p35 inh	Rtt109 Vps75	SMARCA2 act conf	GAL4-VP16 Luc
COc1ccc(C(=O)Nc2ccc3c(c2)C(=O)N(C)C[C@H](OC)[C@@H](C)CN(C(C)=O)[C@@H](C)CO3)cc1	3	·	·	·	·	·	·	·
O=C(CCCc1ccncc1)c1ccccc1	·	-3	8.2*	·	0	-22	3	6.9*
COc1cc(F)ccc1-c1csc(C(C)(O)c2ccc(F)c(F)c2)n1 (configuration not stated)	-4	·	9.1*	·	·	·	-4	0
CCn1c2ccccc2c2nnc(SCc3ccccc3)nc21	10	-16	8.2*	0	-1	-3	-2	-1
O=C1c2cccc(NCCNCCO)c2C(=O)c2cccc(NCCNCCO)c21	·	-21	10*	19	3	1	-16	-1
C/C=C/c1ccc2c(c1)O[C@@H](CN(C)C(=O)c1ccccc1F)[C@@H](C)CN([C@H](C)CO)S2(=O)=O	2	·	·	·	·	·	·	·
O=C(O)C1CCCCC1C(=O)Nc1ccc(-c2ccccc2)cc1 (configuration not stated)	·	-7	12*	1	-2	-1	1	-1
COc1cc2nc(N3CCNCC3)nc(N)c2cc1OC	-4	-74	6	-13	2	-7	·	·
CN(C)CCNC(=O)c1ccc(COc2ccc(Cl)cc2Cl)cc1	-6	-42	8.0*	10	-1	·	10*	1
O=C(c1cc2c(c(-c3cccc(-c4ccncc4)c3)n1)[C@@H](CCO)N(C(=O)c1ccc3c(c1)OCO3)C2)N1CCOCC1	·	·	8.1*	·	·	·	9.2*	0
Cc1c(Cl)cnc(NC(=O)COC(=O)CCc2nc3ccccc3s2)c1Cl	-5	-3	9.3*	-2	-4	-6	-2	0
COc1ccc(C(=O)N/N=C(\C)Cn2cnc([N+](=O)[O-])n2)cc1	26	-11	13*	-4	·	1	1	0
CCCC(CCC)=NNC(=O)c1ccccc1F	5	1	8.2*	-4	-4	-8	-1	1
COc1cc(OC)c(OC)cc1/C=N/Nc1nc2ccccc2[nH]1	·	5	-3	3	2	3	·	·
CC(C(=O)OCC(=O)c1c(N)n(C)c(=O)n(C)c1=O)N1C(=O)c2ccccc2C1=O (configuration not stated)	·	-6	10*	12	1	-2	7	0
CCN(CC(=O)Nc1ccc(NC(C)=O)cc1)C(=O)c1ccc(COc2ccc(C(C)(C)C)cc2)cc1	16	0	-5	-1	0	13	·	·
CN1CCN(C(=O)c2cc3c(c(-c4cccc(-c5cccc(F)c5)c4)n2)[C@@H](CCO)N(S(=O)C(C)(C)C)C3)CC1 (some centres not stated)	2	·	·	·	·	·	·	·
CO[C@H]1CN(C)C(=O)c2cc(NC(=O)Nc3c(C)noc3C)ccc2OC[C@@H](C)NC[C@H]1C	0	·	·	·	·	·	·	·
CCCCNC(=O)c1ccc2c(OCC)n(CCCC)nc2c1	-6	-7	1	4	0	-3	·	·
Cc1cc(N/N=C\c2ccccc2)nc(-c2ccccc2O)n1	·	1	13*	6	1	5	-2	3
O=C(NC(=S)Nc1cccnc1)c1cccs1	10	-5	-1	0	0	-4	·	·
Cc1ccc(-n2ncc3c2ncn2c(C)nnc32)cc1C	39	-4	9.0*	1	-3	5	6	10*
Cc1cccc(OCc2cc(-c3ccccc3)no2)c1C	·	-5	8.9*	-5	2	0	8	6.5*
CC(=Nc1cccc(O)c1)c1sc2ccccc2c1O	82*	-7	14*	26	-1	-13	8.1*	13*
Cc1cc2nc(-c3nnnn3-c3c(C)cccc3C)c(=O)[nH]c2cc1C	·	·	8.0*	·	·	·	-3	1
SMILES	esBAF inh	dFosB activator	SMARCA2 act	Dyrk1A ADPGlo	CDK5 p35 inh	Rtt109 Vps75	SMARCA2 act conf	GAL4-VP16 Luc
O=C1Nc2ccccc2/C1=N\N=C\c1ccc(O)c(O)c1	·	-8	9.5*	6	3	11	2	6.4*
Cc1ccsc1C(=O)OCC(=O)NCCC1=CCCCC1	·	-5	8.4*	-4	-2	-27	9.7*	5
O=C(C[C@H]1CC[C@@H](NC(=O)Nc2ccc(C(F)(F)F)cc2)[C@@H](CO)O1)NCc1cc(F)cc(F)c1	4	·	·	·	·	·	·	·
CCOC(=O)[C@]12CCCC3=C1N(CCC3)C(=O)[C@@H](CC(=O)NCc1ccc(OC)c(OC)c1)C2	·	·	8.0*	·	·	·	-1	0
CCC(=O)Nc1nnc(SCc2ccc(F)cc2)s1	15	3	-2	7	0	-3	·	·
O=C(O)c1cccc(Nc2ccnc(Nc3cccc(C(=O)O)c3)n2)c1	-74	4	8.0*	7	1	-2	8	2
O=C(NC1Cc2ccccc2C1)[C@@H]1[C@@H](CO)[C@@H]2Cn3c(ccc(C4=CCCCC4)c3=O)[C@H]1N2CC1CC1	5	·	·	·	·	·	·	·
CCCCc1ccc(NC(=O)COCC)cc1	33	-10	8.1*	-3	0	-2	3	5
COC(=O)c1ccc(N=NN2CCCCC2)cc1	·	-3	12*	4	-1	-6	4	11*
C[C@H]1CN([C@@H](C)CO)C(=O)c2cc(C#CCN(C)C)cnc2O[C@H]1CN(C)C(=O)c1cccc(F)c1	-3	·	·	·	·	·	·	·
O=C(Nc1ccc(NC(=O)c2ccco2)nc1)c1cccnc1	·	-7	8.7*	2	-2	-3	9.1*	12*
Cn1cccc1/C=N/N1CCN(Cc2ccccc2)CC1	4	1	16*	·	0	-2	1	1
CCCN(C)C[C@H]1Oc2cc(C#C[C@H](C)O)ccc2S(=O)(=O)N([C@@H](C)CO)C[C@H]1C	-5	·	·	·	·	·	·	·
COc1ccc(C(=O)NCc2ccncc2)cc1OC	·	0	2	0	1	0	·	·
C[C@H](CO)N1C[C@H](C)[C@@H](CN(C)Cc2ccc(C(F)(F)F)cc2)Oc2ccc(NC(=O)Nc3ccc(C(F)(F)F)cc3)cc2C1=O	0	·	·	·	·	·	·	·
O=C(C[C@H]1C[C@H]2c3cc(NC(=O)c4cccnc4)ccc3O[C@H]2[C@@H](CO)O1)NCc1cccnc1	1	·	·	·	·	·	·	·
CNC(=O)C[C@H]1CC[C@H]2[C@@H](COC[C@H](O)CN2C(=O)Nc2cccc(OC)c2)O1	-2	·	·	·	·	·	·	·
COc1cccc(C(=O)Nc2ccc3c(c2)OC[C@H](C)N(C)C[C@H](C)[C@H](OC)CN(C)C3=O)c1	3	·	·	·	·	·	·	·
O=C(Nc1ccc2c(c1)OCO2)c1cccs1	?	-5	10*	0	1	-16	12*	9.6*

Screening results (PubChem)
